DAX1 inh-1: inhibits human nuclear receptor DAX1 | P51843 | HEK293 Gal4-DAX1 luciferase reporter, luminescence | inhibition, % at 6.75 µM | hit rate 0.99% among 340,000;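 active = inhibition above the mean over all tested compounds plus 3 SD, cut at about 4.2% in these data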;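 note: 0% = DAX1-transfected cells with DMSO and 100% = empty-vector control cells with DMSO; inhibition shows as a rise in luminescence from relieved DAX1 repression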
SMARCA2 act: SMARCA2 function activation, primary screen; MG213 cells, MMTV-luciferase reporter, dexamethasone, overnight; activation, % at 9.1 µM; hit rate 1% among 370,000; AID 652017; in the data active = activation above about 7.8%;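 note: 0% = vehicle wells and 100% = reference activator wells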
ssDAF12 agonist: activates DAF-12 receptor from parasite S. stercoralis. HEK293 ssDAF-12/GRIP1 lit1-tk-luc reporter, luminescence; % of 3 µM dafachronic acid response. activation, % at 6.8 µM. hit rate 1% among 370,000;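 active = activation above the mean over all tested compounds plus 3 SD, cut at about 0.9% in these data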;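 note: 0% = DMSO-only wells and 100% = 3 µM delta7-dafachronic acid wells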
DAX1 inh-2: blocks DAX1 repression of SF-1 activated StAR promoter; HEK293T StAR-luciferase reporter, SF-1/DAX-1 repression relief; inhibition, % at 6.8 µM; hit rate 1.1% among 370,000; AID 652010;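 active = inhibition above the mean over all tested compounds plus 3 SD, cut at about 3.6% in these data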;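 note: 0% = DAX-1 cells with DMSO and 100% = cells lacking DAX-1 with DMSO; higher inhibition means more luminescence from relief of DAX-1 repression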
hgDAF12 agonist: hgDAF-12 agonism, primary luciferase screen | HEK293 GAL4-hgDAF12 UAS-luciferase reporter, agonist luminescence; normalized to butyrate control | activation, % at 6.8 µM | AID 687014 | hit rate 1.8% among 370,000;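 active = activation above a cutoff set at the mean of all screened compounds plus 3 SD, cut at about 10% in these data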;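 note: 0% = DMSO wells and 100% = sodium butyrate wells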
hcDAF-12 act: activates DAF-12 receptor from parasite H. contortus; HEK293 hcDAF-12 lit1-tk-luc reporter, luminescence; 0% DMSO, 100% Δ7-dafachronic acid; activation, % at 6.8 µM; hit rate 1.4% among 370,000;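 active = activation above the mean of all tested compounds plus 3 SD, cut at about 5.5% in these data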;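 note: 100% = response to 3 µM Δ7-dafachronic acid high control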
SMARCA2 conf: confirmation of SMARCA2 (BRM) function activators; shares compounds with SMARCA2 act; MG213 cells, MMTV-luciferase with dexamethasone, luminescence, overnight; MG213 cells expressing E1A, Rb sequestered; DMSO wells 0%, reference activator 100%; activation, % at 9.1 µM; hit rate 30% among 3,500; AID 652260;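 active = activation above its plate's cutoff, the mean activation of tested wells plus 3 SD, cut at about 7.9% in these data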
VP16 Luc act: counter-screen for SMARCA2 activators: GAL4-VP16 luciferase reporter activation | AID 686939 | HEK293 GAL4-VP16 pG5luc reporter, luciferase luminescence; scaled: DMSO wells 0%, SAHA wells 100% | hit rate 41% among 3,500 | activation, % at 9.1 µM | shares compounds with SMARCA2 act;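 active = activation above the solvent-only control well mean plus 3 SD, averaged across control plates, cut at about 5.2% in these data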
LXRb hcDAF ctr: counter-screen for hcDAF-12 agonists: agonists of human LXR-beta; shares compounds with hcDAF-12 act; HEK293 Gal4-LXR tk-luc reporter, luminescence, 24 h; normalized: DMSO 0%, positive control 100%; activation, % at 6.8 µM; 3,400 tested, under 10 active;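 active = mean percent activation of the reporter above a cutoff set as the average over tested compounds plus their standard deviation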
Target sequence (P55055 whole entry, looked up, the tested form may be a part): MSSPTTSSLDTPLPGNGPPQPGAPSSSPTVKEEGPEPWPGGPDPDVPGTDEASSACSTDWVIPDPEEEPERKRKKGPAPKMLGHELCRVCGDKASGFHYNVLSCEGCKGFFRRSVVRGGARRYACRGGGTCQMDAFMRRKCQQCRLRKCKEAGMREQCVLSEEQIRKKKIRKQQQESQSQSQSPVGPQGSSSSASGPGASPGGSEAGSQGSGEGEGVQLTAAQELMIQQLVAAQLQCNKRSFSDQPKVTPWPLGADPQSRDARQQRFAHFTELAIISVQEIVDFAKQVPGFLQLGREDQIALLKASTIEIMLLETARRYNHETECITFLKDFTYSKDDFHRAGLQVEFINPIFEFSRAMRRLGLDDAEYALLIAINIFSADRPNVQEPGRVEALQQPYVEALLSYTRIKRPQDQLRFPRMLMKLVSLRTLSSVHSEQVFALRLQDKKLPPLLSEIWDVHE
hcDAF12 conf: hcDAF-12 agonism, confirmation assay | shares compounds with hcDAF-12 act | HEK293 hcDAF-12 lit1-tk-luc reporter, luminescence; % of Δ7-dafachronic acid response | activation, % at 6.8 µM | hit rate 61% among 3,400 | AID 743032;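 active = mean activation across triplicate tests above the threshold derived from the earlier primary screen, cut at about 5.5% in these data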;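 note: 0% = DMSO only wells and 100% = 3 µM Δ7-dafachronic acid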
hgDAF12 ag: confirmation of H. glycines DAF-12 agonists. hit rate 80% among 3,300. shares compounds with hgDAF12 agonist. activation, % at 6.8 µM. HEK293 GAL4-hgDAF12 luciferase reporter, agonist mode; percent of butyrate response;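 active = mean activation over triplicate wells above the hit cutoff derived from the earlier primary screen, cut at about 11% in these data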;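 note: 0% = DMSO low control and 100% = 2 mM sodium butyrate high control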
LXRb DAF12 ctr: LXR-beta agonism as DAF-12 counter-screen | shares compounds with hgDAF12 agonist | HEK293 Gal4-LXR luciferase reporter, 24 h | activation, % at 6.8 µM | 3,300 tested, under 10 active | AID 743051;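 active = mean activation of the triplicate above a set limit carried over from the primary screen, none filed active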
* hit, by the source's call; nt = no result given. Hits are enriched below; roughly 4.8% of the tested compounds scored in any of these assays.

SMILES	DAX1 inh-1	SMARCA2 act	ssDAF12 agonist	DAX1 inh-2	hgDAF12 agonist	hcDAF-12 act	SMARCA2 conf	VP16 Luc act	hgDAF12 ag	LXRb DAF12 ctr	others
Cc1ccccc1NC(=O)CN(C)S(=O)(=O)c1ccc2c(c1)n(C)c(=O)c(=O)n2C	1	0	-1	0	-3	0	nt	nt	nt	nt
COc1ccc(N=c2oc3ccc(OC)cc3cc2-c2nc3ccccc3[nH]2)cc1	2	14*	2.5*	2	15*	6.7*	3	9.9*	10*	0	LXRb hcDAF ctr=0;hcDAF12 conf=5
CCOC(=O)N1CCN(C(=O)CCC(=O)N2CCOc3ccc(C)cc32)CC1	0	-3	-1	0	1	-1	nt	nt	nt	nt
O=C(O)c1ccccc1C(=O)Nc1ccc(-c2csc(-c3ccccc3)n2)cc1	1	9.5*	-1	0	16*	1	5	9.5*	6	0
Cc1ccccc1NC(=S)c1ccc2ccccc2n1	1	8.2*	1.3*	1	13*	14*	16*	7.6*	13*	0	LXRb hcDAF ctr=0;hcDAF12 conf=7.9*
Cn1cc(C(=O)N2CCc3ccccc3C2)c(=O)c2cc(S(=O)(=O)N3CCOCC3)ccc21	1	-3	-1	0	-1	-2	nt	nt	nt	nt
O=C(N/N=C/c1ccc2c(c1)OCO2)c1cccs1	3	9.2*	1.5*	4.4*	24*	6.1*	11*	7.8*	19*	1
O=C(CCNC(=O)c1ccc(Cl)cc1)Nc1ccccc1Cl	1	-2	-1	0	-1	-3	nt	nt	nt	nt
CC(C)CN(C(=O)CSc1nc(-c2ccccc2)cn1N)c1c(N)n(Cc2ccccc2)c(=O)[nH]c1=O	3	2	-1	0	2	3	nt	nt	nt	nt
COc1cc(/C=C/c2nc3ccccc3c(=O)[nH]2)ccc1O	3	9.0*	0	3.7*	17*	3	13*	12*	11*	1
CC(C)C(=O)Nc1ccccc1N1CCN(C(=O)c2ccccc2)CC1	0	-2	-1	-1	-4	0	nt	nt	nt	nt
Cc1nc(NC(=O)/C=C/c2ccco2)sc1C	3	10*	-1	2	13*	1	7	7.6*	19*	1
Cc1cccc(OCc2ccc(C(=O)N3CCOCC3)o2)c1	1	0	-1	0	-1	0	nt	nt	nt	nt
O=C(Nc1ccc(N2CCCC2)cc1)c1cc2ccccc2o1	2	1	-1	0	3	1	nt	nt	nt	nt
CSCCC(NC(=O)c1ccc(Cl)cc1)C(=O)OCC(=O)c1ccc[nH]1 (stereo not given)	1	1	-2	0	2	1	nt	nt	nt	nt
Cc1ccc(C2=NNC3(CCOC(C)(C)C3)S2)cc1 (stereo not given)	2	11*	1.0*	4.0*	17*	11*	9.9*	3	6	0
CCOC(=O)C1CCN(c2ncnc3c2cnn3-c2ccc(OC)cc2)CC1	0	0	-2	0	-5	-2	nt	nt	nt	nt
Oc1ccc(-c2cnc(-c3ccc(O)cc3)nc2)cc1	-2	13*	1.2*	3	17*	6.9*	12*	11*	17*	1	LXRb hcDAF ctr=3;hcDAF12 conf=8.7*

Source: PubChem BioAssay (The Scripps Research Institute Molecular Screening Center)
